About 1,900 (0.54%) of roughly 350,000 compounds were called active. The sample holds actives, similar compounds and a random draw of the others, so the mix is not that of the screen.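 The calls were made as follows: active = mean inhibition across replicates at least about 35%, with every replicate also reaching that limit (limit read from the data); inconclusive = only one of the two criteria met; inactive = neither criterion met.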
Biological target: Caspase-6 (Homo sapiens) (UniProt P55212)
Test: inhibition of CASP6 peptide cleavage – biochemical, VEID-R110 fluorescence, single point, set 2, primary screen (AID 686996);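 also: 0% = median of neutral control wells and 100% = no fluorescence left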
Settings: purified caspase-6, Z-VEID-R110 cleavage fluorescence; at 12.5 µM; hits give high values

Chain of Caspase-6 (Homo sapiens) (P55212 24-179 limits assumed): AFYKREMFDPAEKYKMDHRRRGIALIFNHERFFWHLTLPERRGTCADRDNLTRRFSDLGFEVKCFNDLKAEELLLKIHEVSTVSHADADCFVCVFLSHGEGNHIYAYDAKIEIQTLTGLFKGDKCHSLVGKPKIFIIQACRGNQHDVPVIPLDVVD
Chain of Caspase-6 (Homo sapiens) (P55212 194-293 limits assumed): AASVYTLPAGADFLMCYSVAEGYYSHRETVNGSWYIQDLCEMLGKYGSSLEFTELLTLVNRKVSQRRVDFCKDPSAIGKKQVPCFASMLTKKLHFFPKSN

Compound	inhibition
CCOc1ccccc1NC(=O)Cc1cccs1	39.6% (active)
COc1ccc(-c2cc3ncccc3cn2)cc1	1.91% (inactive)
Clc1ccccc1Nc1nc(NCc2cccs2)nc2ccsc12	-2.77% (inactive)
CC(C)n1ncc2c(C(=O)Nc3ccc(CC#N)cc3)cc(C3CC3)nc21	-2.38% (inactive)
O=C(COC(=O)c1ccccc1O)NCc1ccco1	38.4% (active)
CCN1[C@@H]2Cn3c(ccc(C4=CCCCC4)c3=O)[C@H]1[C@@H](C(=O)N1CCCCC1)[C@@H]2CO	1.04% (inactive)
COc1ccc(Cl)cc1N(CC(=O)N/N=C/c1ccc(OCC(N)=O)cc1)S(C)(=O)=O	49.4% (active)
C[C@@H]1CCCCO[C@@H](CN(C)Cc2ccccc2)[C@H](C)CN([C@H](C)CO)C(=O)c2cc(NS(=O)(=O)c3cccs3)ccc2O1	-0.17% (inactive)
O=C(C[C@H]1CC[C@@H](NC(=O)c2ccncc2)[C@@H](CO)O1)Nc1ccccc1	1.11% (inactive)
O=C(C1=C[C@@H](c2ccccc2)C[C@@H](OCCCCO)O1)N1CCN(Cc2ccccc2)CC1	-1.99% (inactive)
C[C@@H]1CN([C@@H](C)CO)S(=O)(=O)c2ccc(C3=CCCCC3)cc2O[C@@H]1CN(C)C(=O)CN(C)C	0.621% (inactive)
CCCNC(=O)C[C@H]1C[C@@H]2c3cc(NS(=O)(=O)c4cccc(OC)c4)ccc3O[C@@H]2[C@@H](CO)O1	2.43% (inactive)
N#CC1=C(N)Oc2c(ccc3cccnc23)C1c1ccncc1 (configuration not stated)	3.1% (inactive)
O=C(c1snnc1-c1ccccc1)N1CCOCC1	-0.096% (inactive)
COCC(=O)N1CC(=O)N2[C@H](CO)[C@@H](c3ccc(C#CC4CCCC4)cc3)[C@H]2C1	-0.852% (inactive)
O=C(Nc1ccccc1C(=O)Nc1ccncc1)c1ccc([N+](=O)[O-])cc1	-0.84% (inactive)
Cc1ccc(S(=O)(=O)N/N=C(\c2ccccc2)C2CC2)cc1	8.02% (inactive)
CN(C)C(=O)c1ccc(-c2ccccc2[C@@H]2[C@@H](C#N)N(C(=O)C3CCCC3)[C@H]2CO)cc1	2.13% (inactive)
O=C(Cc1ccccc1)N[C@H]1C=C[C@H](CC(=O)N2CCCCC2)O[C@@H]1CO	-1.28% (inactive)
O=C(C[C@@H]1CC[C@H]2[C@@H](COC[C@H](O)CN2C(=O)Nc2ccccc2)O1)NCc1ccccc1F	-1.64% (inactive)
Cc1cc2nc3c(=O)[nH]c(=O)nc-3n(C[C@H](O)[C@H](O)[C@H](O)CO)c2cc1C	-54.4% (inactive)
CNC(=O)COc1ccc(S(=O)(=O)Nc2ccccc2)cc1	0.091% (inactive)

From PubChem BioAssay AID686996 (Broad Institute, 2013)
